# The full list was thinned out, with hits kept by preference.
# SF-1 inh = blocks the human nuclear receptor SF-1 | CHO-K1 Gal4-SF-1 LBD luciferase reporter | inhibition, % at 10 µM | hit rate 0.55% among 65,000 | Q13285;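 active = inhibition above the mean inhibition of all tested compounds plus 3 SD, cut at about 48% in these data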
# Target sequence (Q13285 whole entry, looked up, the tested form may be a part): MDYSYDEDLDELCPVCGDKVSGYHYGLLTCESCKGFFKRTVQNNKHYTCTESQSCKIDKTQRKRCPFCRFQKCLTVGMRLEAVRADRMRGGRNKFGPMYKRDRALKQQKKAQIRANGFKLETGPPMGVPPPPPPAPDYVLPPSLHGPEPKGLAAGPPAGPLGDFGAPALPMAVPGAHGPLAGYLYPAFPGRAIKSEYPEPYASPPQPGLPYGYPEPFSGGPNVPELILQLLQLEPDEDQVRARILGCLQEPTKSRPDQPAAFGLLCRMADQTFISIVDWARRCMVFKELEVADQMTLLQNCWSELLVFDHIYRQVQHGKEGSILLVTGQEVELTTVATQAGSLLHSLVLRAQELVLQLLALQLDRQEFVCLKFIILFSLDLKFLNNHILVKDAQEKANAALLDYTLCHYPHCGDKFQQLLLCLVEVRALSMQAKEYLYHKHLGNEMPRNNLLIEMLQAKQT
# A number is an active result; i = inactive.
SMILES,SF-1 inh
COc1cccc(-c2nc(-c3ccccn3)no2)c1OC,i
COc1cccc(-c2nnc(SCC(=O)OC(C)C)n2Cc2ccco2)c1,i
COc1ccccc1-c1nnc(Nc2nc3c(OC)cccc3s2)o1,67
c1csc(-c2ccc3ccccc3n2)c1,i
Cc1ccc(-c2cc(C(=O)N3CCCC3)no2)cc1,51
CCOc1ccc(-c2cc(CCCC(=O)Nc3cc(OC)ccc3OC)no2)cc1,57
COc1ccc(-c2noc(CCCC(=O)NCCc3ccccc3)n2)cc1OC,60
O=C(NCCN1CCOCC1)C1CCC(=O)N1C1CCCCC1 (stereo not given),i
Cc1nc(CSc2nnc(C)s2)cs1,i
O=C(NC12CC3CC(CC(C3)C1)C2)c1ccc(S(=O)(=O)N2CCOCC2)cc1,i
COc1ccccc1OC(=O)C1CC(=O)N(c2ccc(Cl)cc2)C1 (stereo not given),i
c1ccc(-c2n[nH]c(-c3ccccn3)n2)nc1,i
Cc1ccc2cc(CN(C(=O)c3ccncc3)C(C)C)c(=O)[nH]c2c1,i
C=C(C)Cn1c(C2CC(=O)N(c3ccccc3F)C2)nc2ccccc21 (stereo not given),i
CCc1ccc(-c2cn3nc(C)c(C)nc3n2)cc1,81
CS(=O)(=O)N1CCN(c2nc(-c3ccc(F)cc3)cs2)CC1,i
O=C(Nc1nsc(-c2ccccc2)n1)c1cccs1,i
CC1CC(C)CN(C(=O)CSc2nnc(-c3ccc(Cl)s3)o2)C1 (stereo not given),i
O=C(Nc1ccc(S(=O)(=O)N2CCOCC2)cc1)c1cccs1,i
O=C(NCCCN1CCCCCC1)c1ccc2c(c1)NC(=O)C(N1CCOCC1)S2 (stereo not given),i
O=C(Nc1ccc(N2CCOCC2)c(Cl)c1)c1ccc(Br)o1,i
Cc1ccc2oc3c(c(=O)c2c1)C(c1cccc(O)c1)N(c1ccccn1)C3=O (stereo not given),i
CC1CCN(C(=O)c2ccc(NC(=O)C3CCCO3)cc2)CC1 (stereo not given),i
CCCCNC(=O)Cn1cnc2sc(C(=O)OCC)c(C)c2c1=O,i
OC(COCC1COc2ccccc2O1)CN1CCN(c2ccccn2)CC1 (stereo not given),i
